Where “and” joins values, the source holds several entries; their conditions need not be identical. Identical values can stand only once. Unmarked numbers belong to inactive results. Records with an inconclusive call do not appear. A call without a number means that no potency is given here. Calls of active or inactive are those of the source. Calls follow the shape of the dose curve; as a rule, active = well fitted curve in the direction sought with a large enough effect; inconclusive = small, poorly fitted or top-dose-only effect, or another doubt; inactive = no such curve, though single readings can be large; an effect the other way counts as inactive or inconclusive.
Key:
[1] = Cellular Toxicity (caspase-3) H-4-II-E (AID 663); conditions: H-4-II-E rat hepatoma, scaled: DMSO 0%, 100 µM tamoxifen 100%; at 92.2 µM (top of the series);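 also: cells exposed to compound for 16 hr before readout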
Method in brief: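 Apoptosis induction is scored as increased luminescence from caspase 3/7 substrate cleavage in rat hepatoma H-4-II-E cells exposed to compound for 16 hr. Activity is scaled between DMSO and 100 uM tamoxifen.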

[2] = Cellular Toxicity (caspase-3) Hek293 (AID 664); conditions: HEK293 caspase-3 activation, DMSO = 0%, 100 µM tamoxifen = 100%; at 92.2 µM (top of the series);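 also: cells exposed to compound for 16 h at 37 °C before readout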
Method in brief: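 Cells plated, 5 hr at 37 °C; compounds added; 16 hr at 37 °C; Caspase-Glo 3/7 reagent, 20 min RT; luminescence read. Activation expressed relative to DMSO and 100 uM tamoxifen, AC50 by Hill model.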

[3] = Cellular Toxicity (caspase-3) N2a (AID 665); conditions: Potency: caspase-3 activation;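 also: compound exposure lasted 16 h at 37 °C before readout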; also: potency is read from the fitted curve at half-maximal effect
Method in brief: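 N2a cells, 1500/well, 5 h settle at 37 °C; cpd 16 h, 37 °C; Caspase-Glo 3/7, 1 h RT; luminescence. Norm: DMSO = 0, 10 uM staurosporine = 100%. AC50, Hill fit.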

[4] = Cellular Toxicity (caspase-3) NIH 3T3 (AID 666);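 also: caspase signal read after 16 h compound exposure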; also: potency is read from the fitted curve at half-maximal effect
Method in brief: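 Luminescence from aminoluciferin released by caspase-3/7 cleavage of a peptide substrate served as read-out. Mouse fibroblast NIH 3T3 cells were exposed to compounds over a concentration range for 16 hours, and AC50 values came from standard Hill modelling.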

[5] = Cellular Toxicity (caspase-3) Renal Proximal Tubule (AID 667); conditions: Potency: caspase-3 activation;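 also: cells exposed to compound for 16 hours at 37 °C before detection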; also: potency is read from the fitted curve at half-maximal effect
Method in brief: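 In qHTS format, rat primary proximal tubule cells seeded at 1000 per well are exposed to compounds for 16 hours at 37 °C. An increase in Caspase-Glo 3/7 luminescence indicates caspase activation.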

[6] = molecular target: Cytochrome P450 3A4 (Homo sapiens) (UniProt P08684); experiment: qHTS Assay for Activators of Cytochrome P450 3A4 (AID 885); also: nearly all actives have a fitted effect of over 65% in size
Method in brief: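 Human CYP3A4 (20 nM) with Luciferin-PPXE at 25 uM (its KM) in 200 mM KPO4; 10 min compound preincubation, then NADPH regeneration and 60 min reaction at RT. Luciferin read by luminescence; normalized to 57 uM ketoconazole full inhibition.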

[7] = molecular target: Cytochrome P450 2C19 (Homo sapiens) (UniProt P33261); experiment: qHTS Assay for Inhibitors and Substrates of Cytochrome P450 2C19 (AID 899); also: nearly all actives have a fitted effect of over 60% in size; also: potency is read from the fitted curve at half-maximal effect
Method in brief: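 Reactions contain 5nM enzyme, 10uM Luciferin-H EGE (KM) and 50mM KPO4; compound preincubates 10 min at 37C, NADPH regeneration starts turnover for 60 min. Luminescence after detection reagent gives activity.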

[8] = molecular target: Guanine nucleotide-binding protein G(i) subunit alpha-1 (Homo sapiens) (UniProt P63096); experiment: qHTS Assay for Inhibitors of RGS12 GoLoco Motif Activity (Green Fluorophore) (AID 879);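 also: negative values mean loss of peptide binding seen as reduced polarization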
Method in brief: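 Fluorescence polarization assay: 50 nM Gαi1 with 10 nM FITC-labeled RGS12 GoLoco peptide in 10 mM Tris pH 7.5, 150 mM NaCl, 0.1 mM GDP, 0.05% NP40, 10 min at room temperature with compound.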

[9] = molecular target: Cytochrome P450 2C9 (Homo sapiens) (UniProt P11712); experiment: qHTS Assay for Inhibitors and Substrates of Cytochrome P450 2C9 (AID 883); also: nearly all actives have a fitted effect of over 60% in size; also: potency is read from the fitted curve at half-maximal effect
Method in brief: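 Turnover of Luciferin-H (100uM, KM) by 10nM human CYP2C9 was measured over 60 min at 37C with NADPH regeneration; inhibitors and some substrates reduce luminescence. Data normalized to sulphaphenazole 57uM.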

[10] = molecular target: Cytochrome P450 2D6 (Homo sapiens) (UniProt P10635); experiment: qHTS Assay for Inhibitors and Substrates of Cytochrome P450 2D6 (AID 891);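 also: luciferin methyl ether substrate demethylated by CYP2D6 with NADPH regeneration; nearly all actives have a fitted effect of over 60% in size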
Method in brief: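 Human CYP2D6 (5 nM) with 30 uM Luciferin-ME EGE (at Km) in 100 mM KPO4, compound preincubated 10 min, then NADPH regeneration system for 60 min at room temperature. Luciferin read by luminescence; normalized to 1.43 uM quinidine.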

[11] = qHTS Assay for Identification of Small Molecule Agonists for Thrombopoietin (TPO) Signaling Pathway (AID 917)
Method in brief: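 We measured Glycoprotein IIb promoter–luciferase output in IL-3-starved Ba/F3 murine cells expressing the human TPO receptor after 24 hrs at 37 C with compounds and 26 pM TPO.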

[12] = molecular target: Muscarinic acetylcholine receptor M1 (Rattus norvegicus) (UniProt P08482); experiment: qHTS Assay for Antagonists of Acetylcholine Muscarinic M1 Receptor: Kinetic Measurement of Intracellular Calcium Response (AID 943);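 also: Fluo-4 calcium signal as peak divided by basal fluorescence over 4 min; nearly all actives have a fitted effect of over 75% in size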
Method in brief: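 Rat M1-CHO cells, 2000/well, overnight → Fluo-4 no-wash dye with probenecid, 1 h 37C → compound 10 min, room temp → basal read 6 s → carbachol EC80 (100 nM) → 4 min kinetic read; peak/basal.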

[13] = molecular target: Muscarinic acetylcholine receptor M1 (Rattus norvegicus) (UniProt P08482); experiment: qHTS Assay for Antagonists of Acetylcholine Muscarinic M1 Receptor: Measurement of IP-One Response (AID 944); also: nearly all actives have a fitted effect of over 75% in size
Method in brief: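 M1-CHO (rat), 2000 cells/well, overnight recovery; cpd 10 min; carbachol EC80 (200 nM), 30 min, HEPES buffer + 50 mM LiCl pH 7.4; IP-One HTRF, Ex 337, Em 620/665 nm.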

[14] = molecular target: Cytochrome P450 3A4 (Homo sapiens) (UniProt P08684); experiment: qHTS Assay for Inhibitors and Substrates of Cytochrome P450 3A4 (AID 884); also: nearly all actives have a fitted effect of over 50% in size; also: potency is read from the fitted curve at half-maximal effect
Method in brief: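 20 nM human CYP3A4 with 25 uM Luciferin-PPXE (at KM) in 200 mM KPO4, preincubated 10 min with compound; NADPH regeneration started a 60 min RT reaction. Luciferin detected by luminescence, normalized to 57 uM ketoconazole as full inhibition.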

[15] = Confirmation and Secondary Assay for Modulators of Hemoglobin Beta Chain Splicing at IVS2 654 locus (AID 910);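 also: HeLa cells stably carrying EGFP split by mutant beta-globin IVS2-654 intron; per-well total GFP intensity by laser scanning cytometry after 2-day treatment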
Method in brief: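 Readout: per-well total peak green fluorescence (488 nm ex, 500–520 nm em) from objects 5–250 µm, reflecting correct splicing of an EGFP-654 reporter. Compounds were applied for 2 days at 37 °C to overnight-plated HeLa EGFP-654 cells; controls were DMSO and 500 nM IVS2-654 PNA.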

[16] = Confirmation and Secondary Assay for Modulators of Hemoglobin Beta Chain Splicing at IVS2 705 locus (AID 930);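 also: HeLa cells stably expressing the EGFP-705 splicing reporter; GFP fluorescence per well restored by corrected splicing of the IVS2-705 intron in EGFP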
Method in brief: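 Fluorescence gain (488 nm laser, 500-520 nm PMT) reflects restored correct splicing of a mutant IVS2-705 intron inside EGFP in stably transfected HeLa cells after 2-day compound treatment.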

Sequence of Guanine nucleotide-binding protein G(i) subunit alpha-1 (Homo sapiens) (P63096 whole entry, looked up): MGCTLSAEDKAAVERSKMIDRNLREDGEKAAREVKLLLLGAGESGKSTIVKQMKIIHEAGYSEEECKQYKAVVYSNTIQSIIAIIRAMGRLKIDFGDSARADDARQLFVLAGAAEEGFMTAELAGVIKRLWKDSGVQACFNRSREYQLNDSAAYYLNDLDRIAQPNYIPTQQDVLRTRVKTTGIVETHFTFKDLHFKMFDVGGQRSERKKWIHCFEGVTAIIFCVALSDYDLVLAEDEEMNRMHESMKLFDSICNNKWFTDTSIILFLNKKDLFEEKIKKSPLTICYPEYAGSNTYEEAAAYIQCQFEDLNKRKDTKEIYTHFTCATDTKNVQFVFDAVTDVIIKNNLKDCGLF
Sequence of Muscarinic acetylcholine receptor M1 (Rattus norvegicus) (P08482 whole entry, looked up): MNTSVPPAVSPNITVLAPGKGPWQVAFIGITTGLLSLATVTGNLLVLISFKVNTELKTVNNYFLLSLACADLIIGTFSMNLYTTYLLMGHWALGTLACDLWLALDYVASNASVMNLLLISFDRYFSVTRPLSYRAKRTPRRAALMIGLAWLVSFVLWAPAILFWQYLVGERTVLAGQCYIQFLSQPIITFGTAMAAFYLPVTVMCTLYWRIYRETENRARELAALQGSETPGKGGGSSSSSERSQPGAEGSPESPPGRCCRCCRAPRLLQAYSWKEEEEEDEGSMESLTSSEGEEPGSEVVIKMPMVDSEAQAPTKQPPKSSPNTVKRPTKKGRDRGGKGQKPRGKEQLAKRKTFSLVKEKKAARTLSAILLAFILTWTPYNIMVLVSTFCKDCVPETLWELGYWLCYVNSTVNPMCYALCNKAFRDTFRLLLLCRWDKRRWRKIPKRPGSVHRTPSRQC
Sequence of Cytochrome P450 2C9 (Homo sapiens) (P11712 whole entry, looked up): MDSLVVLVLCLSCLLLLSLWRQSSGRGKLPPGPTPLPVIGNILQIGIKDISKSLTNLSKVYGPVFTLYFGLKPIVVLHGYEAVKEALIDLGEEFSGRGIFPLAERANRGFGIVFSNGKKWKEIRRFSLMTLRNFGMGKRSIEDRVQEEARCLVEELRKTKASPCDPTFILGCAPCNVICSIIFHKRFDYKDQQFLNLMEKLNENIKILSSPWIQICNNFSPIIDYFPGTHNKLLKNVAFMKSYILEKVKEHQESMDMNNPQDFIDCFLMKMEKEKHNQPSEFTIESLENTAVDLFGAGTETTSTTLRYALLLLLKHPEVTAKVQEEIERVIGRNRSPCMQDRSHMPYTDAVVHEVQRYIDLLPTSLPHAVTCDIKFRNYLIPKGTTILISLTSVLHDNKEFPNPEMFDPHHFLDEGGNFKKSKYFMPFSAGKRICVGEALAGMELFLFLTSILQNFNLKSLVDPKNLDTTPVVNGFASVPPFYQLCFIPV
Sequence of Cytochrome P450 2C19 (Homo sapiens) (P33261 whole entry, looked up): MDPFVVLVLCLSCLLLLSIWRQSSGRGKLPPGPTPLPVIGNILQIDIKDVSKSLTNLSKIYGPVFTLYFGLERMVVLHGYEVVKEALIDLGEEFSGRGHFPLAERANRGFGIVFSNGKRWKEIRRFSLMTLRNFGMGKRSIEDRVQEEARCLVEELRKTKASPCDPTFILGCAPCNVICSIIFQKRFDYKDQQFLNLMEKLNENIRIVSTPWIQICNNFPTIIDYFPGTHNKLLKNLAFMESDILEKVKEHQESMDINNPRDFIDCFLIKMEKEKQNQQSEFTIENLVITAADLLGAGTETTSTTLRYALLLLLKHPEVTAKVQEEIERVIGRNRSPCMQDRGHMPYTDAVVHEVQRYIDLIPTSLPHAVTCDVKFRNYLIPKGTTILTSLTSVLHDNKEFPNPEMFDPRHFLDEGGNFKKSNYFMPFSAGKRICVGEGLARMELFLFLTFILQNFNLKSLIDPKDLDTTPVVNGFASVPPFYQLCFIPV
Sequence of Cytochrome P450 3A4 (Homo sapiens) (P08684 whole entry, looked up): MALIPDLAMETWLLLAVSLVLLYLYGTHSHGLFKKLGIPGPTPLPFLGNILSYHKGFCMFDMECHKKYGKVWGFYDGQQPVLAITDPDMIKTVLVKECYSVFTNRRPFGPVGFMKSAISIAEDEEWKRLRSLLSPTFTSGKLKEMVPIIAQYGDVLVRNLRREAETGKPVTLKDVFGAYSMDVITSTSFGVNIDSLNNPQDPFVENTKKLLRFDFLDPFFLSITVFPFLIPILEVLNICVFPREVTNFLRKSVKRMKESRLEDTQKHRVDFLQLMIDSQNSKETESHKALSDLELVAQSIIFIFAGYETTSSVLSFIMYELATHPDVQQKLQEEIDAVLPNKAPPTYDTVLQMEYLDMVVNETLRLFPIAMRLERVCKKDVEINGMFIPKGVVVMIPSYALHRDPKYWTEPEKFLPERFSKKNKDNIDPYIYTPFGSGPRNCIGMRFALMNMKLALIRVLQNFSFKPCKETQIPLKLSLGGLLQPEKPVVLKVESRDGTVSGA
Sequence of Cytochrome P450 2D6 (Homo sapiens) (P10635 whole entry, looked up): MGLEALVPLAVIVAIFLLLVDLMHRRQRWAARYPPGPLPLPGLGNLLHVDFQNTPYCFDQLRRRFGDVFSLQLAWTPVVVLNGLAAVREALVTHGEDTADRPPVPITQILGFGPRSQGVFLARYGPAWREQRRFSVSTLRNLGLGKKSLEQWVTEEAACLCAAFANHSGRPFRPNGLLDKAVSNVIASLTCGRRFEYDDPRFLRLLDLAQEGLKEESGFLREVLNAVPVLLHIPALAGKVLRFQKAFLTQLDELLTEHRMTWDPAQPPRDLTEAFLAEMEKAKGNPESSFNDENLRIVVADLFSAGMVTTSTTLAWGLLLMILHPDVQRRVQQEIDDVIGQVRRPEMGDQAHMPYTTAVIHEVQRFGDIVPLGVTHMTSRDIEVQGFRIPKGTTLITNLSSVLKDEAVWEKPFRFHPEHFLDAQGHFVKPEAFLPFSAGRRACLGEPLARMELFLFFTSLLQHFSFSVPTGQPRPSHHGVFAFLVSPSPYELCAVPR

Nc1ccc(O)c(C(=O)O)c1
caspase-3 activation [1]: -0.695% | caspase-3 activation [2]: 0.369% | Potency [3]: inactive | Potency [4]: inactive | Potency [5]: inactive | Potency [6]: inactive | Potency [7]: 5010 nM (active)

O=c1[nH]c2cc([N+](=O)[O-])c([N+](=O)[O-])cc2[nH]c1=O
outcome [8]: inactive | Potency [9]: inactive | Potency [6]: inactive | Potency [10]: inactive | Potency [7]: inactive | Potency [11]: inactive | Potency [12]: inactive | Potency [13]: inactive

CNCC[C@H](Oc1ccc(C(F)(F)F)cc1)c1ccccc1
outcome [8]: inactive | outcome [9]: inactive

Cn1cc(C2=C(c3ccc(Cl)cc3Cl)C(=O)NC2=O)c2ccccc21
outcome [8]: inactive | Potency [9]: 10000 nM (active) | Potency [14]: 2000 nM (active) | Potency [6]: inactive | Potency [12]: inactive | Potency [13]: inactive

CC1(C)S[C@@H]2[C@H](NC(=O)[C@H](N)c3ccccc3)C(=O)N2[C@H]1C(=O)O
caspase-3 activation [1]: 0.54% | caspase-3 activation [2]: -0.638% | Potency [3]: inactive | Potency [4]: inactive | Potency [5]: inactive

Nc1ccc(O)c([N+](=O)[O-])c1
caspase-3 activation [1]: 4.05% | caspase-3 activation [2]: 0.408% | Potency [3]: inactive | Potency [4]: inactive | Potency [5]: inactive | Potency [14]: inactive

O=C(O)c1cc(O)c(O)c(O)c1
caspase-3 activation [1]: -0.904% | caspase-3 activation [2]: -9.64% | Potency [3]: inactive | Potency [4]: inactive | Potency [5]: inactive | Potency [14]: inactive | outcome [15]: inactive | outcome [16]: inactive

CN(C)c1ccc(C(=C2C=CC(=[N+](C)C)C=C2)c2ccccc2)cc1
caspase-3 activation [1]: -4.63% (active) | caspase-3 activation [2]: -9.3% (active) | Potency [3]: 79.4 nM (active) | Potency [4]: 1000 nM (active) | Potency [5]: 794 nM (active)

COc1cc(/C=C/C(=O)CC(=O)/C=C/c2ccc(O)c(OC)c2)ccc1O
caspase-3 activation [1]: 1.39% | caspase-3 activation [2]: 27.4% | Potency [14]: 12600 nM (active) | Potency [6]: inactive

N.N.O=C(O)C1(C(=O)O)CCC1.[Pt]
outcome [8]: inactive | Potency [9]: 3980 nM (active) | Potency [14]: inactive | Potency [6]: inactive | Potency [7]: 3980 nM (active) | outcome [15]: inactive | Potency [11]: inactive | outcome [16]: inactive | Potency [12]: inactive | Potency [13]: inactive

COc1cc(CNC(=O)CCCC/C=C/C(C)C)ccc1O
caspase-3 activation [1]: 1.09% | caspase-3 activation [2]: 0.218% | Potency [3]: inactive | Potency [4]: inactive | Potency [5]: inactive | Potency [14]: 2510 nM (active) | Potency [6]: inactive | outcome [15]: inactive | outcome [16]: inactive

N=C1N=C(N)c2cc3ccccc3cc21
caspase-3 activation [1]: 153% (active) | caspase-3 activation [2]: 9.9% | Potency [5]: inactive | Potency [14]: inactive

c1ccc2sc(SSc3nc4ccccc4s3)nc2c1
caspase-3 activation [1]: -0.551% | caspase-3 activation [2]: 2.01% | Potency [3]: inactive | Potency [4]: inactive | Potency [5]: inactive | Potency [14]: inactive

CCCCCCCCCCCCCCCCCC(=O)O
caspase-3 activation [1]: -0.546% | caspase-3 activation [2]: 0.144% | Potency [3]: inactive | Potency [4]: inactive | Potency [5]: inactive | Potency [14]: inactive

CCCOC(=O)c1ccc(O)cc1
caspase-3 activation [1]: 1.99% and 0.213% | caspase-3 activation [2]: 0.939% and -1.18% | Potency [3]: inactive | Potency [4]: inactive | Potency [5]: inactive

CN1CCC[C@H]1c1cccnc1
caspase-3 activation [1]: -0.172% | caspase-3 activation [2]: 1.08% | Potency [3]: inactive | Potency [4]: inactive | Potency [5]: inactive

O=C1CN(/N=C/c2ccc([N+](=O)[O-])o2)C(=O)N1
caspase-3 activation [1]: -0.519% | caspase-3 activation [2]: -0.37% | Potency [3]: inactive | Potency [4]: inactive | Potency [5]: inactive | outcome [15]: inactive | outcome [16]: inactive

S=c1[nH]c2ccccc2s1
caspase-3 activation [1]: 0.172% | caspase-3 activation [2]: 1.33% | Potency [3]: inactive | Potency [4]: inactive | Potency [5]: inactive | outcome [15]: inactive | outcome [16]: inactive

CC(C)NCC(O)COc1cccc2ccccc12 (stereo not given)
caspase-3 activation [1]: 12.6% | caspase-3 activation [2]: 0.268% | Potency [3]: inactive | Potency [4]: inactive | Potency [5]: inactive | Potency [14]: inactive | outcome [15]: inactive | outcome [16]: inactive

Oc1ccccc1O
caspase-3 activation [2]: 7.91% | Potency [3]: inactive | Potency [5]: inactive | outcome [8]: inactive | Potency [9]: inactive | Potency [10]: inactive | Potency [7]: inactive

C#C[C@]1(O)CC[C@H]2[C@@H]3CCc4cc(O)ccc4[C@H]3CC[C@@]21C
caspase-3 activation [1]: 3.92% | caspase-3 activation [2]: -0.747% | Potency [3]: inactive | Potency [4]: inactive | Potency [5]: inactive | Potency [6]: inactive

O=c1cc(-c2ccccc2)oc2ccccc12
caspase-3 activation [1]: -0.716% | caspase-3 activation [2]: -5.01% | Potency [3]: inactive | Potency [4]: inactive | Potency [5]: inactive

CN(C)CCC(c1ccc(Cl)cc1)c1ccccn1 (stereo not given)
caspase-3 activation [1]: 1.63% | caspase-3 activation [2]: 1.34% | Potency [3]: inactive | Potency [4]: inactive | Potency [5]: inactive | Potency [14]: inactive

c1cnc2c(c1)ccc1cccnc12
caspase-3 activation [2]: -4.62% | Potency [3]: inactive | Potency [4]: inactive | Potency [5]: inactive | outcome [8]: inactive | Potency [9]: inactive | Potency [14]: inactive | Potency [10]: inactive | Potency [7]: inactive | Potency [12]: inactive | Potency [13]: inactive

COC(=O)c1c(C)[nH]c(C)c1C(=O)c1ccccc1Cc1ccccc1
outcome [8]: inactive | Potency [9]: 2510 nM (active) | Potency [14]: 501 nM (active) | Potency [6]: inactive | Potency [7]: 100 nM (active) | Potency [11]: inactive | Potency [13]: inactive

Nc1nc2ccc([N+](=O)[O-])cc2s1
caspase-3 activation [1]: -1.1% | caspase-3 activation [2]: -4.39% | Potency [3]: inactive | Potency [4]: inactive | Potency [5]: inactive
